Screens: PubChem, National Center for Advancing Translational Sciences (NCATS)
Vif-APOBEC3F blk: blocks the Vif interaction with APOBEC3F. 0.2% of 390,000 active. HeLa A3F-eYFP + Vif (tagged APOBEC3F with the HIV-1 protein that degrades it), YFP fluorescence increase. Potency, µM (doses to about 46.1 µM), without a hit: top-dose activity, negative = active; also: % of control where 0% means no effect; nearly all actives have a fitted effect of over 65% in size
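Fluorescence increase (Ex 488/Em 500-530) after overnight compound treatment at 37 deg C flags inhibition of Vif-driven A3F-eYFP loss in stable HeLa A3F-eYFP/Vif cells seeded overnight beforehand.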
PINK1 expr mod: modulators of PINK1 expression; PINK1 immunofluorescence, high-content cytometry, 24 h; Potency, µM (top dose mostly 76.6 µM), for inactives: at the top dose activation (PINK1 increase), hits mostly activators; 0.2% of 410,000 active; AID 624263; active = well fitted activation curve with a large enough effect; inconclusive = small, poorly fitted or top-dose-only effect; cell line not stated here; also: % of control where 0% means no effect; nearly all actives have a fitted effect of over 65% in size
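Decision-based qHTS: stable cells, 24 h exposure to five compound concentrations, CCCP as control. Fixed cells stained for PINK1 plus nuclear, mitochondrial and cell markers, cytometer read.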
Vif-APOBEC3G blk: inhibitors of Vif-APOBEC3G interaction | HeLa A3G-eYFP + Vif (tagged APOBEC3G with the HIV-1 protein that degrades it), YFP fluorescence, overnight | Potency, µM (doses to about 46.1 µM), for the others: top-dose activity, negative = active, hits mostly inhibitors | 0.076% of 410,000 active; also: % is scaled to controls: 0 for no effect and ±100 for the full control effect; nearly all actives have a fitted effect of over 60% in size
Target sequence (Q9HC16 whole entry, looked up): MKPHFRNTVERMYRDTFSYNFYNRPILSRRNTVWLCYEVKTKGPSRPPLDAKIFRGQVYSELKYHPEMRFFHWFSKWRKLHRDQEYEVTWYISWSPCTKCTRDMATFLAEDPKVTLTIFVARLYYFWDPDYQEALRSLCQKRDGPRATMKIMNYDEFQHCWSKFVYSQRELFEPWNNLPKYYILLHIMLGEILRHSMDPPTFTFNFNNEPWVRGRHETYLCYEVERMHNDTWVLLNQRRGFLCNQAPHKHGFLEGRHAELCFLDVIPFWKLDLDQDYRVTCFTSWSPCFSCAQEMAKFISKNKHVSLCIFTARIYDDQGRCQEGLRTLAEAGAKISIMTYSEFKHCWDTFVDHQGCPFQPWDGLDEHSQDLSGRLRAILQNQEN
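HeLa cells stably expressing Vif and C-terminally eYFP-tagged A3G, seeded overnight at 37 deg C, then exposed to compound by pintool overnight at 37 deg C. Rise in yellow fluorescence (Ex 488/Em 500-530, Acumen) marks blocked Vif-driven A3G degradation.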
Epigenetic reg: epigenetic control regulation, reporter derepression. murine LDR cells, GFP reporter derepression, 30 h. Potency, µM (series often up to 53.9 µM), inactives show at the highest dose GFP activation, usual class: activators. 0.2% of 280,000 active. AID 1865; also: % of control where 0% means no effect; nearly all actives have a fitted effect of over 60% in size
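Derepression of a silenced CMV-GFP reporter in murine LDR cells is scored by enumerating GFP-positive cells with a laser-scanning microplate cytometer after 30 hours of treatment at 37 C.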
The depositor's hits bear a star; ? = inconclusive; nt = not tested or not shown; [ ] = dose if it differs, or a comment. A selection: hits, their analogues and other compounds. The true share with any hit is near 0.51%. Unless noted, calls follow the shape of the dose curve; as a rule, active = well fitted curve in the direction sought with a large enough effect; inconclusive = small, poorly fitted or top-dose-only effect, or another doubt; inactive = no such curve, though single readings can be large; an effect the other way counts as inactive or inconclusive. Potency is read from the fitted curve at half-maximal effect.

SMILES	Vif-APOBEC3F blk	PINK1 expr mod	Vif-APOBEC3G blk	Epigenetic reg
CC(OC(=O)c1cccc(O)c1)C(=O)N(C)Cc1ccccc1 (stereo not drawn)	-7%	0%	-7%	nt
Cc1ccc(NC(=S)Nc2ccc(OC(F)F)c(Cl)c2)cc1F	-4%	16µM*	3%	1%
O=C(O)CSc1cccc[n+]1[O-]	-8%	-1%	2%	-1%
O=C(COc1ccccc1)N1CCN(c2nnc(-c3ccccc3)c3ccccc23)CC1	-1%	9%[38.3 µM]	-6%	-5%
CC(c1nnc(SCC(=O)N(C)C2CCS(=O)(=O)C2)n1-c1ccccc1)N(C)C (stereo not drawn)	2%	-1%	-1%	nt
CCCn1c2ccccc2c2cnn(CC(=O)NCCc3ccc(S(N)(=O)=O)cc3)c(=O)c21	-5%	2%	1%	-1%
CN1CCN(c2nc3ccccc3nc2NS(=O)(=O)c2ccc(Br)cc2)CC1	10µM*	-1%	-10%	nt
Cc1ccccc1Oc1nc2ccccn2c(=O)c1/C=C(\C#N)c1nc2ccccc2[nH]1	nt	1%	nt	11µM*
Cc1cccn2c(=O)c(/C=C(\C#N)c3nc4ccccc4s3)c(Oc3ccc(Br)cc3)nc12	7%	4%	4%	0%
CCCCCCc1cc2cc(-c3nnc(-c4ccc(C)cc4)o3)c(=O)oc2cc1O	?	-1%	?	2.2µM*
COc1ccc(/C=C(\C#N)c2nc3ccccc3[nH]2)cc1O	-24%	8%	-19%	nt
Cn1c(N/N=C/c2cc3ccccc3nc2Cl)nc2ccccc21	22µM*	35µM*	11µM*	?
CCN(CC(=O)Nc1c(F)cccc1F)C(=O)CNC(=O)c1ccc(C)s1	4%	0%	-1%	nt
Cc1ccc(S(=O)(=O)Nc2nc3ccccc3nc2Nc2cccc(S(=O)(=O)N3CCCC3)c2)cc1	7.1µM*	?	-268%	1%
Cc1cc(C)cc(Oc2nc3c(C)cccn3c(=O)c2/C=C(\C#N)c2nc3ccccc3[nH]2)c1	?	?	-6%	7.1µM*
O=C(C1=C[C@@H]2[C@H]3C(=O)N(c4cccc(Cl)c4)C(=O)[C@H]3[C@@H](C(=O)c3ccc(Cl)cc3)N2C=C1)c1ccccc1	-26%	1%	-19%	0%
Cc1cc2nc3c(=O)n(CCc4ccccc4)c(=O)[nH]c3nc2cc1N	6.3µM*	17%	?	0%
CCN(c1ccccc1)S(=O)(=O)c1cccc(C(=O)NCCOc2ccccc2OC)c1	-10%	0%	0%	nt
CCOC(=O)c1sc(NC(=O)CN(CC)CC)c(C(=O)OCC)c1C	10%	1%	1%	0%
O=S(=O)(Nc1nc2ccccc2nc1N1CCc2ccccc2C1)c1ccc(Br)cc1	22µM*	?	-22%	-1%
CCN1C(=O)c2cccc3c(NC(=O)c4ccccc4)ccc1c23	-1%	4%	-3%	-1%
C=C1C(=O)C=C2CN(C(=O)c3ccccc3)[C@@](Cc3ccc(F)cc3)(C(=O)OC)[C@@H]12	-10%	7%	7.1µM*	12%
O=C(CN1CC[n+]2c(-c3cccs3)csc21)c1ccc(-c2ccccc2)cc1	15%	16µM*	2%	0%
CC(C)n1cc(/C=C/c2cc[n+](C)cc2)c2ccccc21	-498%	40µM*	4µM*	nt
Oc1sc(C=Nc2ccccc2)c2ccccc12	25µM*	-3%	11µM*	?
SMILES	Vif-APOBEC3F blk	PINK1 expr mod	Vif-APOBEC3G blk	Epigenetic reg
Cc1ccc(NC(=O)CC(=O)c2ccc([N+](=O)[O-])cc2)cc1S(=O)(=O)Nc1cccc(Cl)c1	-1%	32µM*	1%	0%
CC(C)n1nc(C(=O)Nc2nnc(SCc3c(Cl)cccc3Cl)s2)c2ccccc2c1=O	-5%	5.6µM*	0%	1%
O=C(O)CCc1ccc(-c2ccc(F)cc2)n1CCC(=O)O	0%	nt	4%	-7%
Cc1ccc(NC(=O)CSCC(=O)Nc2ccccc2N2CCCCC2)cc1	-31%	?	0%	nt
CC1=C(C)C(O)N(Cc2ccccc2)C1=O (stereo not drawn)	-3%	2%	0%	nt
C=CCN1C=CC(=C/C=C(/C#N)C(=O)OCC)C=C1	11µM*	?	?	?
CCCC1=[N+](CC(=O)c2ccc(Br)cc2)CCn2cccc21	11µM*	4%	-23%	0%
CN1C(=O)N(C)c2ccc(C=O)c3cccc1c23	11µM*	-4%	0%	-1%
CCCCCCc1cc2cc(S(=O)(=O)c3ccc(F)c(Cl)c3)c(=O)oc2cc1O	9%	13µM*	-13%	-1%
CCOC(=O)c1cnn(-c2ccccc2)c1-n1cccc1	8%	-1%	2%	-1%
O=C(Cc1ccccc1)N/N=C/c1ccc(-c2ccc([N+](=O)[O-])cc2)o1	?	7.9µM*	7.9µM*	?
Nc1c(C(=O)N2CCOCC2)sc2nc(N3CCOCC3)c3c(c12)CCCC3	5%	-1%	-5%	0%
COc1ccc(N/C=C\C(=O)c2ccc(C)cc2)cc1OC	?	9%	-7%	11%
CC(C)OC(=O)c1c2c(n3ccccc13)C(=O)c1ccccc1C2=O	?	11%	?	10µM*
CCc1nnc(NS(=O)(=O)c2ccc(NC(=O)c3cc(Cl)ccc3Cl)cc2)s1	-3%	4%	-1%	-2%[10.1 µM]
COc1ccnc(CSC(N)=Nc2ccccc2OC)c1	7%	-1%	4%	3.5µM*
c1ccc2[nH]c(-c3ccnc4ccccc34)nc2c1	-4%	1%	-14%	0%
C=C1CCC(C)C(C)(CCC2=CCOC2=O)C/C=C\C=C/1C(=O)O (stereo not drawn)	-7%	0%	0%	2%
CCCCOc1ccc2c(c1)/C(=C(\C(Cl)=C(Cl)Cl)[N+](=O)[O-])N2	22µM*	-4%	?	0%
Cc1ccc(Cl)c2c(N=Nc3ccccc3)c(O)[nH]c12	8.9µM*	?	-13%	nt
COc1ccc(NC(=O)c2sc3nc4c(cc3c2N)CN(Cc2ccccc2)CC4)cc1OC	nt	4%	nt	18µM*
O=S(=O)(c1ccc2c(c1)OCCO2)N1CCC(c2nc3ccccc3s2)CC1	-5%	11µM*	0%	6%
CN1CC=C2C(C#N)=C(N)C(C#N)(C#N)C(c3cccc(Cl)c3Cl)C2C1 (stereo not drawn)	?	14µM*	-26%	-1%
CC(=O)N[C@@H](CSC/C=C(\C)CCC=C(C)C)C(=O)O	nt	nt	nt	6%
CCOc1cc(CNc2ccc(N3CCCCC3)cc2)cc(Br)c1OCC(=O)NC(C)(C)C	?	14µM*	-19%	-1%
N#C/C(=C\c1ccc(-c2cccc(Cl)c2)o1)C(=O)Nc1cccc(C(F)(F)F)c1	?	1%	2%	11µM*
Cc1ccccc1NC(=O)COC(=O)c1cccnc1	5%	0%	-5%	0%
CC(C)c1ccc(-n2c(-c3ccccc3)c[n+]3c2CCc2ccccc2-3)cc1	10%	?	-4%	-3%
